An excerpt weighted towards active compounds, which were near 3.8% of everything screened.
Mtb hypoxia inh: reduces hypoxia-regulated biosensor signal in M. tuberculosis; fluorescence inhibition, % (test concentration not listed); hit rate 0.1% among 300,000; AID 1159583; M. tuberculosis hypoxia-regulated fluorescent reporter, fluorescence; in the data active means fluorescence inhibition mostly above about 23%, no sharp cut-off; inactive means mostly below about 17%
GDH-TPI counter-1: counter-screen for M. tuberculosis FBA inhibitors: GDH-TPI coupled enzymes. hit rate 1.2% among 360,000. inhibition, % at 4.8 µM. GDH-TPI coupled enzyme counterscreen, NADH absorbance; in the data active means inhibition above about 30%;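 further: 0% = DMSO wells and 100% = wells lacking the enzyme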
PrPC surface inh: cell surface PrPC inhibition, primary TR-FRET screen; P04156; TR-FRET read-out; inhibition, % at 13.8 µM; hit rate 0.43% among 370,000; AID 720596; in the data active means inhibition above about 24%; further: 0% = median of the test wells and 100% = reference compound wells
Yp Topo-I inh: inhibitors of Yersinia pestis topoisomerase I. Y. pestis Topo-I cleavage product accumulation, plate reader. activity, % at 10 µM. hit rate 0.064% among 360,000; in the data active means activity above about 50%, passing the limit was not always enough
PrP 5UTR inh: inhibition of PrP 5' UTR reporter expression. cell-based PrP 5' UTR mRNA reporter, plate reader. inhibition, % (no concentration beside the values). hit rate 0.35% among 340,000. AID 488862; in the data active means inhibition above about 52%; further: 0 = median of the neutral control wells
FBA Mtb inh: inhibitors of M. tuberculosis fructose-bisphosphate aldolase. P9WQA3. hit rate 2.3% among 360,000. purified M. tuberculosis FBA, fluorescence read-out. inhibition, % at 1 µM;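 further: 0% = vehicle and 100% = reference inhibitor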
Target sequence (P9WQA3 whole entry, looked up): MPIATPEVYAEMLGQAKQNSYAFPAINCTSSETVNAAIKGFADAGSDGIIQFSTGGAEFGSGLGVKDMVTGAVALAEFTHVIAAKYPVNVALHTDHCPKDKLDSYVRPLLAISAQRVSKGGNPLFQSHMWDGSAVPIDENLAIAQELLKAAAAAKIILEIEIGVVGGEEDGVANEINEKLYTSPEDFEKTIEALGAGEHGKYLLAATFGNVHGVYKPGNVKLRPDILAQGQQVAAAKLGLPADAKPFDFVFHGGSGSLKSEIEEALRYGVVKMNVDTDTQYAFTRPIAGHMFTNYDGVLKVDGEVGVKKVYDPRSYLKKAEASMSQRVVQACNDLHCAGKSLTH
Mtb FBA confirm: Mtb FBA inhibition, confirmed; shares compounds with FBA Mtb inh; hit rate 78% among 5,600; purified M. tuberculosis FBA, fluorescence read-out; AID 651616; inhibition, % at 1 µM;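 further: 0% = vehicle wells and 100% = reference inhibitor wells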
GDH-TPI counter-2: GDH-TPI inhibition counter-screen for FBA inhibitors. shares compounds with FBA Mtb inh. GDH-TPI coupled enzyme counterscreen, fluorescence. inhibition, % at 1 µM. hit rate 81% among 5,600; in the data active means inhibition above about 10%
GDH-TPI DR: GDH-TPI dose response counter-screen for Mtb FBA. shares compounds with FBA Mtb inh. GDH-TPI coupled enzyme assay, fluorescence, artifact counterscreen. IC50, µM. hit rate 79% among 170; call rule not given here
Numbers without * were called inactive; . = not tested or not shown; + = active, no number. Unless noted, no stated cut-off is given here; in the data, active means inhibition above about 27%; inactive means the rest.

SMILES	Mtb hypoxia inh	GDH-TPI counter-1	PrPC surface inh	Yp Topo-I inh	PrP 5UTR inh	FBA Mtb inh	Mtb FBA confirm	GDH-TPI counter-2	others
CN(C)c1ccc(C=NNC(=O)c2ccccc2)cc1	-6	.	.	.	.	.	.	.
Cn1c(=O)c2c(ncn2CC(=O)NN=C/C=C/c2ccccc2[N+](=O)[O-])n(C)c1=O	-10	.	.	.	.	.	.	.
COc1ccc(Nc2cc3n(c(=O)n2)CCc2cc(OC)c(OC)cc2-3)cc1	11	24	6	1	-4	22	.	.
O=C1CS/C(=N/N=Cc2ccccc2OS(=O)(=O)c2ccccc2)N1	15	.	.	.	.	.	.	.
CC(=NCCc1ccccc1)C1=C(O)CSC1=O	.	1	0	2	-9	1	.	.
O=C(Nc1ccc(Cl)cn1)c1cc2c(s1)-c1ccccc1OC2	6	11	-8	0	-59	47*	26	20*
Cc1cc(OCC(=O)N2C[C@H]3C[C@@H](C2)c2cccc(=O)n2C3)c2c(C)c(C)c(=O)oc2c1	.	9	-1	10	-15	40*	39*	23*
Cc1ccc(N2CCN(N=Cc3cccnc3)CC2)cc1	-12	.	.	.	.	.	.	.
COc1ccc(C=NS(=O)(=O)c2ccc(C)cc2)cc1	10	.	.	.	.	.	.	.
CC(C)C1COCCS(=O)(=O)N1Cc1ccccc1F (stereo unspecified)	6	.	.	.	.	.	.	.
COc1ccc2c(COC(=O)CNC(=O)C34CC5CC(CC(C5)C3)C4)cc(=O)oc2c1	4	12	-5	21	-20	85*	+	167*
Cc1c(C(=O)NN=CC(C)C)[nH]c2ccc([N+](=O)[O-])cc12	2	.	.	.	.	.	.	.
Cc1ccc(S(=O)(=O)c2cc3c(=O)n4ccccc4nc3n(C)c2=N)cc1	.	13	-2	2	-17	40*	52*	42*
CC(=O)/C=C(\C)Nc1ccc(-c2cnc(-c3ccccc3)o2)cc1	.	19	8	3	-45	90*	91*	76*
COc1cccc(-c2nc(-c3ccccn3)no2)c1OC	.	0	-7	-1	-73	-3	.	.
CCOC(=O)c1sc2nc(C)nc(NCCc3ccccn3)c2c1C	2	3	6	-6	4	71*	22	12*
Cc1ccc(NC(=O)CSc2nnc(N=CN(C)C)s2)cc1	-1	.	.	.	.	.	.	.
O=C(O)c1cccc(NCc2cccnc2)c1	14	-14	-5	4	-11	6	.	.
Cc1cc(C(=O)NN=Cc2ccc(O)c(O)c2O)c(C)n1-c1ccccc1	9	.	.	.	.	.	.	.
COc1cccc(NC(=O)CCC(=O)Nc2ccc3nc(N4CCOCC4)cc(C)c3c2)c1	-5	-5	4	4	-84	66*	125*	95*
Cc1ccc(CN2CCSc3ccc(C(=O)NCc4ccco4)cc32)cc1	-5	4	12	-4	-16	54*	5	-1
Cc1ccc(C(=O)N(Cc2ccco2)c2c(N)n(Cc3ccccc3)c(=O)[nH]c2=O)cc1	.	-5	9	2	.	-4	.	.
Nc1ccc(C=Cc2ccc(N)cc2)cc1	.	.	11	.	.	88*	153*	116*
COC(=O)NN=Cc1c(C)c(C(=O)c2ccc(F)cc2)n2ccccc12	1	.	.	.	.	.	.	.
COc1ccc(-c2cc3ccccc3n2CC(O)CN2CCN(CCO)CC2)cc1 (stereo unspecified)	.	3	-14	-6	-21	33*	-7	-5
SMILES	Mtb hypoxia inh	GDH-TPI counter-1	PrPC surface inh	Yp Topo-I inh	PrP 5UTR inh	FBA Mtb inh	Mtb FBA confirm	GDH-TPI counter-2	others
COc1ccccc1N1CCN(N=Cc2cc(OC)c(OC(C)=O)c(OC)c2)CC1	4	.	.	.	.	.	.	.
CCC(=O)NC(c1ccc(OC)cc1)c1c(O)ccc2ccccc12 (stereo unspecified)	-1	-1	15	-12	-23	15	.	.
O=[N+]([O-])c1ccc(Nc2c3ccccc3nc3ccccc23)cc1	8	10	8	-2	6	51*	101*	84*
O=c1[nH]cnc2ncc(-c3ccc(O)cc3)nc12	-3	29	-32	-7	-21	-2	.	.
COc1ccc(OCC(=O)N/N=C(\C)CC(=O)Nc2ccc(OC)cc2[N+](=O)[O-])cc1	.	3	6	-1	-15	-3	.	.
Cn1c(=O)c2cc3ccc(Cl)cc3nc2n(C)c1=O	-14	1	0	-5	.	4	.	.
CC(C)N1CCN(C2CSCCSC2)CC1CCO (stereo unspecified)	-17	12	3	-12	-12	52*	+	+
Cc1cc(=O)n2[nH]cc(-c3ccccc3)c2n1	-4	7	1	-1	-2	34*	73*	60*
CC(C)C(=O)Nc1sc2c(c1-c1nc3ccccc3[nH]1)CCCC2	-9	14	2	-21	-34	43*	+	182*
COc1ccc(-c2cnc3cccnn23)cn1	.	-4	-10	-8	.	29*	-8	-7
N#Cc1c(-c2ccc(C(F)(F)F)cc2)cc(-c2ccccc2)[nH]c1=S	7	1	-3	8	-1	6	.	.
Cc1ccc(S(=O)(=O)Nc2nc(-c3ccccc3)cs2)cc1	10	-3	-5	12	-14	-1	.	.
C=CCc1cccc(C=NNC(=O)CNc2ccccc2OC)c1O	5	.	.	.	.	.	.	.
COc1ccc(CCNC(=O)CC(C)=NNC(=O)C2CCCCC2)cc1OC	-1	.	.	.	.	.	.	.
COc1ccc(-c2cnc(C(N)=O)c(=O)[nH]2)cc1	.	14	0	0	.	65*	71*	60*
CCO[C@H]1c2c(ccc3ccc(=O)oc23)OC(C)(C)[C@@H]1O	4	20	-4	8	-21	59*	137*	96*
CC[C@@H](C)[C@H](NC(=O)CNC(=O)Cc1c(C)c2c(cc(C)c3c(C)coc32)oc1=O)C(=O)O	8	12	4	6	9	82*	50*	35*
COc1ccc2oc(C(=O)OCC(=O)N3CC(C)OC(C)C3)c(C)c2c1 (stereo unspecified)	-2	-11	5	3	-8	36*	25	23*
Cc1ccc(C2N(C)C(=O)c3ccccc3N2C)cc1 (stereo unspecified)	3	9	9	2	-12	52*	+	+
CCCc1cc(NC(=O)COC(=O)c2nccnc2N)n(-c2ccccc2)n1	8	16	0	6	3	85*	51*	45*
